Only some compounds are listed: those with a hit (about 6.9% of all), similar ones and a draw of the others.
MCF10A rerep = DNA re-replication induction in MCF 10a cells. MCF 10A DNA re-replication, Hoechst nuclear intensity, 48 h. Potency, µM (series often up to 46.1 µM), without a hit: at the top dose activity, positive = re-replication, hits mostly activators. actives 2.9% (n = 350,000); note: potency is the fitted concentration of half-maximal effect; % of control where 0% means no effect; nearly all actives have a fitted effect of over 50% in size
Vif-APOBEC3G blk = Vif-A3G binding inhibition | Potency, µM (top dose mostly 46.1 µM), for the others: at the top dose activity, negative = active, actives largely listed as inhibitors | HeLa A3G-eYFP + Vif (tagged APOBEC3G with the HIV-1 protein that degrades it), YFP fluorescence, overnight | actives 0.076% (n = 410,000) | Q9HC16 | AID 602310; note: potency is the fitted concentration of half-maximal effect; % is set by controls: 0 for no effect and ±100 for the full control effect; nearly all actives have a fitted effect of over 60% in size
Target sequence (Q9HC16 whole entry, looked up): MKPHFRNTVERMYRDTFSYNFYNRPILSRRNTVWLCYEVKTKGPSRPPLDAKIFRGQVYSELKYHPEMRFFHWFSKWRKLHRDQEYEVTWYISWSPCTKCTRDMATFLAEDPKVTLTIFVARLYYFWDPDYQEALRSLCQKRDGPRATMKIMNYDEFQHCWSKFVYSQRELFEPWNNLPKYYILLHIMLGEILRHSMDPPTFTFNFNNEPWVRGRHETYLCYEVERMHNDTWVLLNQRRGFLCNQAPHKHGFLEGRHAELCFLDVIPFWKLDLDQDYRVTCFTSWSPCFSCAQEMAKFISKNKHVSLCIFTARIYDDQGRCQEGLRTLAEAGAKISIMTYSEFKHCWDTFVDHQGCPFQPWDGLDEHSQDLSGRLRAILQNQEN
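Read-out is eYFP fluorescence (Ex 488/Em 500-530) from Vif-expressing HeLa A3G-eYFP cells; more signal means A3G escaped Vif-mediated degradation. Cells plated overnight, compound pinned in, incubated overnight at 37 deg C.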
Vif-APOBEC3F blk = blocks the Vif interaction with APOBEC3F; HeLa A3F-eYFP + Vif (tagged APOBEC3F with the HIV-1 protein that degrades it), YFP fluorescence increase; Potency, µM (titrated, usually from 46.1 µM), for the others: at the highest dose activity, negative = active; actives 0.2% (n = 390,000); note: potency is the fitted concentration of half-maximal effect; % of control where 0% means no effect; nearly all actives have a fitted effect of over 65% in size
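Fluorescence increase (Ex 488/Em 500-530) after overnight compound treatment at 37 deg C flags inhibition of Vif-driven A3F-eYFP loss in stable HeLa A3F-eYFP/Vif cells seeded overnight beforehand.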
SW480 rerep = DNA re-replication induction in SW480 cells; SW480 DNA re-replication, Hoechst DNA content imaging, 48 h; Potency, µM (highest dose often 46.1 µM), for the others: top-dose re-replication activation, most hits filed as activators; actives 1.8% (n = 340,000); AID 624297; note: potency is the fitted concentration of half-maximal effect; % of control where 0% means no effect; nearly all actives have a fitted effect of over 55% in size
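Readout is total intensity of Hoechst-stained nuclei, excited at 405 nm and collected at 500-530 nm. Compound treatment lasted 48 hr at 37 C in 5% CO2 before staining.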
Giardia kill = kills Giardia lamblia | Giardia lamblia trophozoite viability | activity change, % at 7.66 µM, hits read low | actives 0.15% (n = 340,000) | AID 540267; in the data active = activity change below about -80%; inconclusive = between about -30% and that limit;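 note: parasites exposed to compound for two days anaerobically before the ATP read; % is set by controls: 0 for no effect and ±100 for the full control effect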
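Viability, read as ATP luminescence: trophozoites at 100 cells/well, compound added, 48 hrs anaerobic at 37 deg C, then 15-30 min room-temperature development before reading.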
IL1B secr inh = inflammasome signaling inhibition, IL-1 beta readout. activity change, % at 57.5 µM. actives 4.7% (n = 360,000). THP-1 LPS/ATP IL-1B secretion, AlphaLISA, 16 h; hits give low values; in the data active = activity change below about -50%; inconclusive = mostly about -30% to -49%; note: % is set by controls: 0 for no effect and ±100 for the full control effect
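Secreted IL-1B measured by AlphaLISA bead assay after 16 h compound exposure of THP-1 cells; compounds (final up to 57.5 uM) added 1 h before LPS (250 ng/mL) and ATP (1.25 mM) stimulation; lower signal means less secretion.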
* marks the source's active call; other numbers are inactive results; ? = inconclusive; · = no result shown; ! = repeats disagree; [ ] = remark or other dose. Unless noted, calls come from the whole dose curve; as a rule, active = well fitted curve in the direction sought with a large enough effect; inconclusive = small, poorly fitted or top-dose-only effect, or another doubt; inactive = no such curve, though single readings can be large; an effect the other way counts as inactive or inconclusive.

SMILES	MCF10A rerep	Vif-APOBEC3G blk	Vif-APOBEC3F blk	SW480 rerep	Giardia kill	IL1B secr inh
Cc1n(Cc2ccccc2)c2ccccc2[n+]1Cc1ccccc1	16%	-2%	-4%	1%	4	-72*
CC1(C(=O)NCc2ccc(C(F)(F)F)cc2)CCN1Cc1c(F)cccc1F (centres undefined)	·	-1%	·	·	·	4
Cc1ccc2c(c1)CCC2=O	·	5%	·	·	·	·
Cc1ccccc1Cn1c(CN2CCC(C(=O)NCc3cccnc3)CC2)cc2ccccc21	·	-3%	0%	·	·	·
COc1ccc(C(=O)c2sc(NC(C)C)nc2N)cc1OC	?	-6%	-25%	0%	-1	-109*
COc1ccc(-c2nc3cnccn3c2NCc2ccccc2)cc1SC1CCCCC1	12µM*	?	?	?	25	?
Nc1ccn(C2OC(COP(=O)(O)O)C(O)C2O)c(=O)n1 (centres undefined)	?	4%	9%	0.65µM*	-5	27
COc1ccc(N2C(=O)Cc3cc(OC)c(OC)cc3C2c2ccc(F)cc2)cc1 (centres undefined)	·	-23%	0%	·	·	·
COc1cc(C(=S)N2CCN(C(c3ccccc3)c3ccccc3)CC2)cc(OC)c1O	?	2%	-14%	-53%	-3	-50*
Cc1ccc(C2CC(c3ccc(Cl)cc3)=NNC2=O)cc1 (centres undefined)	14%	0%	4%	-5%	-5	-13
O=C(Nc1ccc(N2CCN(C(=O)c3ccccc3)CC2)cc1)c1ccc2c(c1)OCO2	?	-8%	7%	-2%	5	-78*
CCOC(=O)c1c(NC(=O)c2ccccc2N(C)S(=O)(=O)c2ccccc2)sc2c1CCCC2	?	?	-5%	5.2µM*	-11	-9
OC1CCCN(CC(O)COC(c2ccc(F)cc2)c2ccc(F)cc2)C1 (centres undefined)	3%	0%	-7%	1%	6	?
O=C(NNC(=O)c1cc(Br)ccc1O)c1csc(N2CCOCC2)n1	-1%	-9%	3%	4.1µM*	2	96
CC1=CC(C)(C)N(C(=O)CSc2nnc(C)s2)c2ccc(C)cc21	1%	-1%	-2%	-1%	2	-63*
CSc1ccc(C(=O)C2CCCN(C(=O)c3ccsc3)C2)cc1 (centres undefined)	-8%	0%	-10%	-10%	6	0
Cc1cc(=O)n(Cc2c(F)cccc2Cl)c2c1c(C)nn2-c1cccc(F)c1	·	-3%	2%	·	·	·
COc1ccc(N2CC(O)=C(c3nc(-c4ccccc4)cs3)C2=N)cc1	13%	-6%	-16%	-17%	7	38
Cc1ccc(Cl)c(NC(=O)CCl)c1Cl	4%	0%	1%	11%	1	-91*
Cc1ccc(CSc2nnc3[nH]c(=O)cc(C)n23)cc1	·	9%	1%	·	·	·
COc1ccc(NC(=O)C(=O)NCC(c2cccnc2)N2CCc3ccccc3C2)cc1 (centres undefined)	·	2%	7%	·	·	·
CC1(C)C(O)=C(c2nc3ccccc3[nH]2)C(=N)N1c1ccccc1	?	3%	11%	9.2µM*	4	-20
Cc1ccc2c(c1)c(=O)c(C(=O)c1ccc3c(c1)OCO3)cn2Cc1ccc(Cl)cc1	·	-4%	-1%	·	·	·
COc1cc(NC(=O)CSc2nc(-c3ccco3)cc(C(F)(F)F)n2)cc(OC)c1OC	·	4%	5%	·	·	·
O=[N+]([O-])c1cccc(-c2nnc(-c3ccccc3)o2)c1	?	-14%	16%	-4%	?	3
SMILES	MCF10A rerep	Vif-APOBEC3G blk	Vif-APOBEC3F blk	SW480 rerep	Giardia kill	IL1B secr inh
COc1ccc(N2CCN(C(CNS(=O)(=O)c3ccc(OC)c(C)c3)c3ccco3)CC2)cc1 (centres undefined)	·	5%	5%	·	·	·
COc1ccc(N2CC(O)(c3ccc(OC(F)F)cc3)[N+]3=C2CCCC3)cc1 (centres undefined)	5%	4%	-3%	-2%	-17	-54*
Cc1cccc(-c2nc3c4ccccc4nc(N4CCN(c5cccc(Cl)c5)CC4)n3n2)c1	·	-7%	0%	·	·	·
COc1ccc(C(=O)Nc2sc3c(c2C#N)CCN(C(C)=O)C3)cc1	23µM*	10µM*	-14%	23µM*	-3	-25
COc1cc(/C=N/NC(=O)c2sc(N)c(C#N)c2C)cc(Br)c1O	?	-28%	-1%	7%	1	-77*
CC1CCN(S(=O)(=O)c2ccc3c(c2)N(CC(=O)NC(C)C)C(=O)CS3)CC1	·	-2%	0%	·	·	·
C=CC[C@H](CC(=O)N(CCO)Cc1ccccc1)C(=O)N[C@H](COC(=O)[C@@H](CC=C)CC(=O)OC(C)(C)C)Cc1ccccc1	?	-10%	1%	?	-4	-80*
CCCCNC(=O)C(C)N(CCN(C)C)C(=O)CCCN1C(=O)NC(c2ccc([N+](=O)[O-])cc2)C(C(=O)OCc2ccccc2)=C1C (centres undefined)	13%	-1%	-1%	-73%	-21	-79*
CCCc1cnc2c(c1SCc1cccc(F)c1)c(=O)n(C)c(=O)n2C	·	-1%	-6%	·	·	·
CNC(=O)[C@H]1O[C@@H](n2cnc3c(NCc4cccc(I)c4)nc(Cl)nc32)[C@H](O)[C@@H]1O	?	-7%	1%	-38%	15	-89*
Cc1ccc(CNC(=O)CCCn2c(=O)c3ccccc3n(Cc3ccccc3C)c2=O)cc1	·	2%	0%	·	·	·
Cc1cccc(N2C(S)=C(C#N)C(=O)NC23CCCCC3)c1	0%	-1%	-2%	6%	5	-78*
COc1ccc(N=c2nc(-c3ccc(C)cc3)n(-c3ccccc3)s2)cc1	·	-5%	·	·	6	·
COc1cccc2c1C(=O)c1c(O)c3c(c(O)c1C2=O)C[C@@](O)(C(=O)CO)C[C@@H]3O[C@H]1C[C@H](N)[C@H](O)[C@H](C)O1	-1%	-2%	-3%	-14%	1	-107*
CC1=C(C)C(=O)C(C(CCCCCC(=O)O)c2ccccc2)=C(C)C1=O (centres undefined)	-2%	·	·	-3%	·	·
CCCCNC(=O)CC1Nc2cc(C)c(C)cc2NC1=O (centres undefined)	·	2%	-9%	·	·	·
FC(F)(F)c1cccc(-n2c(Cn3nnc4ccccc43)n[nH]c2=S)c1	-1%	-1%	?	2.6µM*	14	5
CCCc1cc(CN2CCOCC2)c(O)c(CN2CCOCC2)c1O	15µM*	-6%	9%	?	0	?
CC1(C)C2CCC1(C)C(NC(=O)COC(=O)c1ccc(S(C)(=O)=O)c([N+](=O)[O-])c1)C2 (centres undefined)	·	?	·	·	-3	·
COc1ccc(N=Cc2sc(O)c3ccccc23)cc1	?	13µM*	-17%	?	-12	-83*
COc1ccc(N=Cc2c(O)c3ccccc3n2C(C)=O)cc1	?	13µM*	13µM*	3%	-9	0
CC(NC(=O)COC(=O)c1cc(NS(=O)(=O)c2ccc(Cl)c([N+](=O)[O-])c2)ccc1O)C1CC2CCC1C2 (centres undefined)	6.5µM*	-14%	-26%	9.2µM*	9	-107*
